# Positions count from the first letter of the chain named.
# Tests used:
# Test in all cases: RPB-ELISA
# Details in all cases: tags: N-terminal luciferase, C-terminal 6xHis; label: 5'-biotin; ssRNA
# v3.1_PPR7 = target: T1, v3.1_PPR7 (Artificial Sequence)
# T1 chain: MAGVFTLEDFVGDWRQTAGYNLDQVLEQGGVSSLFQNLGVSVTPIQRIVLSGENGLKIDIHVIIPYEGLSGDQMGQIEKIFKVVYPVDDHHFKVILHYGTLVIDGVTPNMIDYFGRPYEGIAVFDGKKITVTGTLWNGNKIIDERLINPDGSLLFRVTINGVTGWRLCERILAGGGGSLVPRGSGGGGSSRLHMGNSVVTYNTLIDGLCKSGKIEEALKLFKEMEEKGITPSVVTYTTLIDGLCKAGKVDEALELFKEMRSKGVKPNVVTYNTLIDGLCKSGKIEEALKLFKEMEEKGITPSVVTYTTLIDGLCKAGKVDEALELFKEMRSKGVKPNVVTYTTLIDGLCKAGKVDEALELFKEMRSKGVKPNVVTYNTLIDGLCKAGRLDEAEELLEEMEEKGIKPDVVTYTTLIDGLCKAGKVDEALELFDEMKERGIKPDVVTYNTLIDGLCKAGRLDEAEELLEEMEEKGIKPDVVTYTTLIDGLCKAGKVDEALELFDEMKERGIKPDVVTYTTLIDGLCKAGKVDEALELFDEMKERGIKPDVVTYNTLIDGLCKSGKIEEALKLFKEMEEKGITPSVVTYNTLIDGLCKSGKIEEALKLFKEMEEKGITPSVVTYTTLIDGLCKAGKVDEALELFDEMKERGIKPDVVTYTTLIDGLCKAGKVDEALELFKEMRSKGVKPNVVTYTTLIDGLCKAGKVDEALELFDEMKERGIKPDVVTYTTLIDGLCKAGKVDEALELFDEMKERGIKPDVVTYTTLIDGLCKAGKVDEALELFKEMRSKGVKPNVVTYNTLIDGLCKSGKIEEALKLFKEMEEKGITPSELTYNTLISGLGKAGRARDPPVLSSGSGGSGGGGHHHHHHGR
# Summary of the method: (§1)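 5′-biotinylated 30-base RNA probes (18-base target) immobilised on streptavidin plates, then bound 30 min at RT by E. coli lysate with luciferase-fused PPR protein (1.5×10⁸ LU/μL) in Tris pH 7.6 buffer. Binding = luminescence minus no-RNA background.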
# NL_v2_PPR20 = target: T2, NL_v2_PPR20 (Artificial Sequence)
# T2 chain: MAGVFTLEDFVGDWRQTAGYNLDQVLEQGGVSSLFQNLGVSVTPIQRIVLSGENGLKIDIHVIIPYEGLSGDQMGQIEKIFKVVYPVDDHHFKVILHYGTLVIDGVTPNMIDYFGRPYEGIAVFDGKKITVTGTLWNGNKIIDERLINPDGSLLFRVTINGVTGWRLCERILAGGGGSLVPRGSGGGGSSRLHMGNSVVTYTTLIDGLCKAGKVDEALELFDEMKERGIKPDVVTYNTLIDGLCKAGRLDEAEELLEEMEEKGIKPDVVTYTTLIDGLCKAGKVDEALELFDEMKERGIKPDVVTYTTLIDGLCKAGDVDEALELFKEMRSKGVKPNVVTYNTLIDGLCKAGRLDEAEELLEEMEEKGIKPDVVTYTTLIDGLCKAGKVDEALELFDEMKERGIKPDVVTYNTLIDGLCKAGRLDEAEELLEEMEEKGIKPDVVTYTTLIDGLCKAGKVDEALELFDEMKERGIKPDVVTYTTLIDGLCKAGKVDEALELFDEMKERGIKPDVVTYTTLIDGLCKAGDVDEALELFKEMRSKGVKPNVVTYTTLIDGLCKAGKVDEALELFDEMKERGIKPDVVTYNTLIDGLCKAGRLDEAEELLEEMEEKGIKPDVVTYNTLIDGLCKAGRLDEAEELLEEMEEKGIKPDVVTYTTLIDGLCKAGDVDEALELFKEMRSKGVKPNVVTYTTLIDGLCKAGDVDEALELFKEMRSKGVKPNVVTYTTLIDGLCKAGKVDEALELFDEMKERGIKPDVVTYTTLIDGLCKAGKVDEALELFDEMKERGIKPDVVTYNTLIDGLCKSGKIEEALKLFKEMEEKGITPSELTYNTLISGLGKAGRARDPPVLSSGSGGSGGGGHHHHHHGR
# Summary of the method: (§2)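 5′-biotinylated 30-base RNA probes holding 18-base targets were captured on streptavidin plates, blocked, then bound 30 min at room temperature with E. coli lysate of luciferase-fused PPR protein (1.5×10⁸ LU/μL) in Tris-HCl pH 7.6 buffer. After washing, luminescence minus no-RNA background gave binding power.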
# NL_v2_PPR22 = target: T3, NL_v2_PPR22 (Artificial Sequence)
# T3 chain: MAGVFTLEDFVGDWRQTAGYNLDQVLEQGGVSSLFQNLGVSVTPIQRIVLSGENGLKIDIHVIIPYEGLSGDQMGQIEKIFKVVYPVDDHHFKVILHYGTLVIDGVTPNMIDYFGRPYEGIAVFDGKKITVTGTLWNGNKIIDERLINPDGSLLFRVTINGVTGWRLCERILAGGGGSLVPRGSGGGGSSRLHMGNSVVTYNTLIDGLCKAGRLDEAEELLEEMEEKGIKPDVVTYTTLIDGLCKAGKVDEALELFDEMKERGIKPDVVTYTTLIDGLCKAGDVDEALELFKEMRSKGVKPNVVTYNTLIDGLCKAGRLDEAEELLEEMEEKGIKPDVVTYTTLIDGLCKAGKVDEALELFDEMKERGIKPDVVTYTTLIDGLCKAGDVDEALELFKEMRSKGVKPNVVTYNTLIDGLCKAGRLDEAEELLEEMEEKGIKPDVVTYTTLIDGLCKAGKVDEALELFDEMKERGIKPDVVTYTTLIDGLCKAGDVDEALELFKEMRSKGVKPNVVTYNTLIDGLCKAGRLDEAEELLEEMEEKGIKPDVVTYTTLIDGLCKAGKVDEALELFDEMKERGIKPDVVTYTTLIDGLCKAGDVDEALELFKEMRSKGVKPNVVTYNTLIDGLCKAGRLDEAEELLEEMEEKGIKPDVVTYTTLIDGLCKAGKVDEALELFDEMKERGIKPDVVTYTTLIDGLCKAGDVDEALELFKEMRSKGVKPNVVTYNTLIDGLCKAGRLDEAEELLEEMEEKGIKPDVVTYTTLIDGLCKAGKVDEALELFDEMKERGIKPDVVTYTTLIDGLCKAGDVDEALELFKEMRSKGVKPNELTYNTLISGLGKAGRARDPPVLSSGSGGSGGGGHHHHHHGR
# Summary of the method: as §2
# NL_v2_PPR16 = target: T4, NL_v2_PPR16 (Artificial Sequence)
# T4 chain: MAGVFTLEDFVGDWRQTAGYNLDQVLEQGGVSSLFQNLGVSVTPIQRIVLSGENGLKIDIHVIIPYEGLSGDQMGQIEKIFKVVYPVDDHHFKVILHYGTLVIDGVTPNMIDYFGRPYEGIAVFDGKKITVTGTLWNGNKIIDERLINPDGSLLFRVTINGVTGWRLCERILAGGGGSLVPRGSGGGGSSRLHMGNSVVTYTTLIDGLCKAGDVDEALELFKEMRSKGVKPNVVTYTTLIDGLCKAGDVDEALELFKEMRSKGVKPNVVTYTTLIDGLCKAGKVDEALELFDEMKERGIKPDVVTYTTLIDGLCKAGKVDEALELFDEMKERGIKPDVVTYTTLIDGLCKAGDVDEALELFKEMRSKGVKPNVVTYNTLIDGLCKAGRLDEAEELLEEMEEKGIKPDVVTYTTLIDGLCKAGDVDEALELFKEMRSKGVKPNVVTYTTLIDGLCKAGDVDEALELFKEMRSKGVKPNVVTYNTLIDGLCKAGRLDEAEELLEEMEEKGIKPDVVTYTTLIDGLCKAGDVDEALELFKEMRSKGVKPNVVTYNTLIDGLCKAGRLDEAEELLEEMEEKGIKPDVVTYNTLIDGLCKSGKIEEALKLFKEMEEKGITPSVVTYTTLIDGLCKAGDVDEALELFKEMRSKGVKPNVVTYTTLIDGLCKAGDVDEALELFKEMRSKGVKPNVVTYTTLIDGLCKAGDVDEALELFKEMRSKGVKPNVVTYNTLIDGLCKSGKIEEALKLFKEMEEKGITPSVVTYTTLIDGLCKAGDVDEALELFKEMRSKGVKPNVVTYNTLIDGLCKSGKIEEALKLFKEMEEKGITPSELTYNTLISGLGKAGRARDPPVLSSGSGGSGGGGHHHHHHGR
# Summary of the method: as §2
# v3.1_PPR22 = target: T5, v3.1_PPR22 (Artificial Sequence)
# T5 chain: T3 chain with D283K, D388K, D493K, D598K, D703K, D808K
# Summary of the method: as §1
sequence,measurement,setting,value
GGUUAGAGAUACAGUGUG,binding signal,v3.1_PPR7,23.4 log2 luminescence
GUGGGGGUGGUAGGAAAU,binding signal,NL_v2_PPR20,22.4 log2 luminescence
same,binding signal,NL_v2_PPR22,21 log2 luminescence
same,binding signal,NL_v2_PPR16,22.1 log2 luminescence
same,binding signal,v3.1_PPR7,24.2 log2 luminescence
same,binding signal,v3.1_PPR22,20.8 log2 luminescence
GACUCAGGAAUCGGCUCU,binding signal,v3.1_PPR7,21 log2 luminescence
GGUGGUGAGGCCCUGGGC,binding signal,NL_v2_PPR20,21.1 log2 luminescence
same,binding signal,v3.1_PPR7,23.8 log2 luminescence
same,binding signal,v3.1_PPR22,20.9 log2 luminescence
GUCAGAGGGUUCUGGAUU,binding signal,v3.1_PPR7,21.3 log2 luminescence

# Source: patent US20220289795, “EFFICIENT METHOD FOR PREPARING PPR PROTEIN AND USE OF THE SAME” (EditForce, Inc., published 2022)
